Measurements: PubChem BioAssay (NCATS)
The other results are listed elsewhere or left out. Inconclusive results are not listed. Activity calls are given as the source filed them. Calls follow the shape of the dose curve; as a rule, active = well fitted curve in the direction sought with a large enough effect; inconclusive = small, poorly fitted or top-dose-only effect, or another doubt; inactive = no such curve, though single readings can be large; an effect the other way counts as inactive or inconclusive.

target: ATPase family AAA domain-containing protein 5 (Homo sapiens) (UniProt Q96QE3); test: qHTS screen for small molecules that inhibit ELG1-dependent DNA repair in human embryonic kidney (HEK293T) cells expressing luciferase-tagged ELG1: Hit Confirmation using MMS Stimulated ELG1 (AID 624249); conditions: HEK293T luciferase-tagged ELG1 level; series mostly up to 46.1 µM; activity change, negative = inhibition: at the top concentration;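 as to activity change, negative = inhibition: cells co-treated with MMS at 10 µM final alongside compound; luminescence of ELG1-luciferase fusion read with Amplight reagent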
Sequence (Q96QE3 whole entry, looked up, the tested form may be a part): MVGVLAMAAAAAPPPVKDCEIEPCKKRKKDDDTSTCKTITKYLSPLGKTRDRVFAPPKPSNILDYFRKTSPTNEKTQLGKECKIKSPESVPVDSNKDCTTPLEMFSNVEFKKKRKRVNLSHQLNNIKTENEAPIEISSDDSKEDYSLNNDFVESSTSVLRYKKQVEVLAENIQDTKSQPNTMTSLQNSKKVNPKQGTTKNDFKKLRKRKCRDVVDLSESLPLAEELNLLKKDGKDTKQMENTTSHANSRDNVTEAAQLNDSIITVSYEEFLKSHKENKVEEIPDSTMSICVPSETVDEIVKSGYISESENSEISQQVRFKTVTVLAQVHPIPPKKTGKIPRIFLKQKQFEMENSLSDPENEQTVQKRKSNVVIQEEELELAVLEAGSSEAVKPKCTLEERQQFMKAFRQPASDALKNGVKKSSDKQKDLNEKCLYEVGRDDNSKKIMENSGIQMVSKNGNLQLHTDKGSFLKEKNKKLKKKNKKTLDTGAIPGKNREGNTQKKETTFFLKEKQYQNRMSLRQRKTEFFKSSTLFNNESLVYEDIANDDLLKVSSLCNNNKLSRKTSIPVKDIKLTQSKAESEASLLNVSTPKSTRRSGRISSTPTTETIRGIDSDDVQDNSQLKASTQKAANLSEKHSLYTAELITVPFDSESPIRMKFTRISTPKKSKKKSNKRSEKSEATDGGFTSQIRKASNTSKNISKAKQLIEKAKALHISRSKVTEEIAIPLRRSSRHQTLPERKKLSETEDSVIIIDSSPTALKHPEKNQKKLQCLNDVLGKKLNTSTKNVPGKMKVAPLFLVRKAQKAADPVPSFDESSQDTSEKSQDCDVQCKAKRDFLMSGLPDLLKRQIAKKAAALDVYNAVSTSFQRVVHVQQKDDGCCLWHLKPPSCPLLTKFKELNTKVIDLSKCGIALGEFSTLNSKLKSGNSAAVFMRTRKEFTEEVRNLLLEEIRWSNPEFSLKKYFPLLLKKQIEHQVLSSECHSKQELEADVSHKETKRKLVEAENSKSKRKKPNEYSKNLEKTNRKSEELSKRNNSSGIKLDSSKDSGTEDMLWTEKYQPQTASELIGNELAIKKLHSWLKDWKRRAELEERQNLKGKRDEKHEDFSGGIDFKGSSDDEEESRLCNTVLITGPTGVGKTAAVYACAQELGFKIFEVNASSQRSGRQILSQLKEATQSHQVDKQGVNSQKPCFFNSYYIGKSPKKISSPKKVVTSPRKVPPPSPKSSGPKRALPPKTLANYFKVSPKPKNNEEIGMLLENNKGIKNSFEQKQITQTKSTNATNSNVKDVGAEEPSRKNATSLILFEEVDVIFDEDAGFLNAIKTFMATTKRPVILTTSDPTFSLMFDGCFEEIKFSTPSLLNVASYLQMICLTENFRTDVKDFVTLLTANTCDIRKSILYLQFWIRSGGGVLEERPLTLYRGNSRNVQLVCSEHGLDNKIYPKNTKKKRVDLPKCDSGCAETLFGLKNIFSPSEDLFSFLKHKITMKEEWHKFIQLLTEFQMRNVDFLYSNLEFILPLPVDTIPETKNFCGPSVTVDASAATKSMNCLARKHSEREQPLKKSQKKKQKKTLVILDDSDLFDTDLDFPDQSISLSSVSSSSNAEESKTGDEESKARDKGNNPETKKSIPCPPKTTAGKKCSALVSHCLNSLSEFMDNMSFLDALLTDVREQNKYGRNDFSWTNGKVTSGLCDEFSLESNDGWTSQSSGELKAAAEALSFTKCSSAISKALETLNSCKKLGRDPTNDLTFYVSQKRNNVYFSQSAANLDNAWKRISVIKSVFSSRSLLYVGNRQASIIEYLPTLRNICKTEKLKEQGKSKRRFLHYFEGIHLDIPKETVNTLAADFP
Outline: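 Luciferase activity from the ELG1 reporter was quantified with Amplight 16 h after dosing. The HEK293T cells had been seeded about 5 h before compound and MMS (final 10 µM) addition.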
% is scaled to controls: 0 for no effect and ±100 for the full control effect; potency is read from the fitted curve at half-maximal effect.
Also: nearly all actives have a fitted effect of over 60% in size.

SMILES	Potency	activity change, negative = inhibition
CCc1ccc(N(CC)c2ncnc3nc[nH]c23)cc1	17.7 µM (active)	
COc1ccccc1C(=O)Nc1ccc(C)c(S(=O)(=O)N2CCCCC2)c1	14.1 µM (active)	
CN(CC1CCCO1)S(=O)(=O)c1ccc(C(=O)Nc2ccc(F)cc2)cc1 (stereo not given)	22.3 µM (active)	
Nc1nnc(SCC(=O)Nc2ccc3nc(SCC(=O)Nc4ccccc4)sc3c2)s1	4.99 µM (active)	
OCCCNc1nccc(-c2cc(Nc3cccc(Cl)c3)ncn2)n1	0.629 µM (active)	
COc1ccc(NC(=O)C2CCC(CNc3c(N4CCCCC4)c(=O)c3=O)CC2)c(OC)c1 (stereo not given)		-10.7% (inactive)
COc1ccc(S(=O)(=O)Nc2ccc3oc(C)c(C(C)=O)c3c2)cc1	3.97 µM (active)	
Clc1ccc2nc(-c3ccccc3)nc(C(Cl)Cl)c2c1	2.23 µM (active)	
NC(=O)c1sc2nc3c(c(-c4ccccc4)c2c1N)CCC3	7.05 µM (active)	
CS(=O)(=O)c1ccc2nc(NC(=O)C3CCCCC3)sc2c1		-14% (inactive)
COc1ccc(NS(=O)(=O)c2ccc(Oc3c(C#N)cccc3C#N)cc2)cc1	3.15 µM (active)	
Cc1ccc(C)c(S(=O)(=O)N2CCN(c3ncnc4sccc34)CC2)c1	2.81 µM (active)	
COc1ccc(CSc2nc(N3CCOCC3)c3c(c2C#N)CC(C)(C)OC3)cc1		0.231% (inactive)
CC(=O)c1c(C)n(-c2ccc(C)cc2)c2ccc(O)cc12		19.7% (inactive)
CC(C)(CNC(=O)c1ccc(Cl)c(S(=O)(=O)N2CCc3ccccc3C2)c1)N1CCOCC1	1.58 µM (active)	
O=C(C1CCCN(S(=O)(=O)c2ccccc2)C1)N1CCN(c2ccc(F)cc2)CC1 (stereo not given)	4.45 µM (active)	
COc1ccc(CNc2ncnc3ccccc23)cc1	1.58 µM (active)	
Cc1cc2oc(=O)cc(CN3CCN(S(=O)(=O)c4cccs4)CC3)c2cc1C(C)C	8.88 µM (active)	
COc1ccc(-c2nn(-c3ccccc3)cc2/C=C\C(=O)N2CCOCC2)cc1[N+](=O)[O-]		23% (inactive)

system: not listed separately; test: qHTS screen for small molecules that inhibit ELG1-dependent DNA repair: Hit Confirmation with MMS Viability (AID 624251); conditions: Cell viability with MMS; series mostly up to 46.1 µM; activity change, negative = viability loss: at the top concentration;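 also: ELG1-luc HEK293T cells co-treated with 10 µM MMS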
Outline: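 Luminescent ATP read-out (CellTiter-Glo) gives viability of ELG1-luc HEK293T cells exposed to compounds together with 10 µM methyl methanesulfonate for 16 h.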

SMILES	activity change, negative = viability loss	Potency
CCc1ccc(N(CC)c2ncnc3nc[nH]c23)cc1	-7.51% (inactive)	
COc1ccccc1C(=O)Nc1ccc(C)c(S(=O)(=O)N2CCCCC2)c1	-23.1% (inactive)	
Nc1nnc(SCC(=O)Nc2ccc3nc(SCC(=O)Nc4ccccc4)sc3c2)s1		5.6 µM (active)
OCCCNc1nccc(-c2cc(Nc3cccc(Cl)c3)ncn2)n1		2.5 µM (active)
COc1ccc(NC(=O)C2CCC(CNc3c(N4CCCCC4)c(=O)c3=O)CC2)c(OC)c1 (stereo not given)	-3.43% (inactive)	
CN(C)c1ccnc2sc3c(=O)n(Cc4ccccc4)cnc3c12	2.47% (inactive)	
COc1ccc(S(=O)(=O)Nc2ccc3oc(C)c(C(C)=O)c3c2)cc1		3.97 µM (active)
COc1ccc(NC(C)=O)cc1NC(=O)CN1CCN(C2c3ccccc3-c3ccccc32)CC1	2.19% (inactive)	
Clc1ccc2nc(-c3ccccc3)nc(C(Cl)Cl)c2c1		3.97 µM (active)
NC(=O)c1sc2nc3c(c(-c4ccccc4)c2c1N)CCC3	13.6% (inactive)	
CS(=O)(=O)c1ccc2nc(NC(=O)C3CCCCC3)sc2c1	-2.61% (inactive)	
Cc1ccc(N(Cc2ccc(C(=O)Nc3ccccc3C(=O)NCc3ccco3)cc2)S(C)(=O)=O)cc1C	-6.33% (inactive)	
COc1ccc(NS(=O)(=O)c2ccc(Oc3c(C#N)cccc3C#N)cc2)cc1		4.45 µM (active)
Cc1ccc(C)c(S(=O)(=O)N2CCN(c3ncnc4sccc34)CC2)c1		2.5 µM (active)
COc1ccc(CSc2nc(N3CCOCC3)c3c(c2C#N)CC(C)(C)OC3)cc1	13.9% (inactive)	
CCOC(=O)c1cccc(NC(=O)C2CCN(c3ncnc4c3nc3n4CCCCC3)CC2)c1	-16.4% (inactive)	
CC(=O)c1c(C)n(-c2ccc(C)cc2)c2ccc(O)cc12	7.12% (inactive)	
Cc1ccccc1NC(=O)CSc1nc2ccc(Nc3nc(N4CCOCC4)nc(N4CCOCC4)n3)cc2s1	-2.12% (inactive)	
CC(C)(CNC(=O)c1ccc(Cl)c(S(=O)(=O)N2CCc3ccccc3C2)c1)N1CCOCC1		1.99 µM (active)
O=C(C1CCCN(S(=O)(=O)c2ccccc2)C1)N1CCN(c2ccc(F)cc2)CC1 (stereo not given)		3.97 µM (active)
COc1ccc(NC(=O)c2sc3nc(C)nc(N4CCN(c5ccccn5)CC4)c3c2C)c(OC)c1	-3.03% (inactive)	
COc1ccc(CNc2ncnc3ccccc23)cc1		2.23 µM (active)
Cc1cc2oc(=O)cc(CN3CCN(S(=O)(=O)c4cccs4)CC3)c2cc1C(C)C		22.3 µM (active)
COc1ccc(-c2nn(-c3ccccc3)cc2/C=C\C(=O)N2CCOCC2)cc1[N+](=O)[O-]	10.3% (inactive)	
CC12CCC(C(=O)N3CCN(c4ncccn4)CC3)(c3nc4ccccc4nc31)C2(C)C (stereo not given)	-11.1% (inactive)	
Cc1ccc(Nc2nc(N3CCOCC3)nc(N3CCOCC3)n2)cc1Cl	-4.13% (inactive)	
